Reference: PubChem BioAssay (EPA / NIEHS)
Active and inactive are the calls of the source. Rule for the calls: active = hit-call score of the fitted dose curve at least 0.9, where 1 is the maximum; inactive = score below 0.9.

Tests used:
Settings in all cases: mRNA level, 48 h; actives raise or lower the signal
[1] = read-out: Cyclin D1 (CCND1), CCND1 (gene 595); assay: LTEA_HepaRG_CCND1: Life Technologies and Expression Analysis (LTEA) Assay for Cyclin D1 (CCND1) using HepaRG (AID 2283451);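 for AC50: TaqMan qRT-PCR transcript level normalised to ACTB GAPDH and POLR2A housekeeping genes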
Outline: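 Expression change is measured by qRT-PCR in HepaRG cells after 48 h treatment across eight concentrations topping at 100 uM, with duplicate wells and DMSO (0.5%) serving as baseline for bidirectional fitting.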

[2] = read-out: catalase (CAT), CAT (gene 847); assay: LTEA_HepaRG_CAT: Life Technologies and Expression Analysis (LTEA) Assay for catalase (CAT) using HepaRG (AID 2283452);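 for AC50: TaqMan qRT-PCR signal normalized to ACTB GAPDH and POLR2A housekeeping genes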
Outline: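 Differentiated HepaRG cells in serum-free induction medium were dosed 48 h in duplicate, eight half-log concentrations from 100 uM in 0.5% DMSO. Transcript measured by TaqMan qRT-PCR, normalised to ACTB/GAPDH/POLR2A, fitted bidirectionally against DMSO.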

[3] = read-out: flavin-containing dimethylaniline monooxygenases 3 (FMO3), FMO3 (gene 2328); assay: LTEA_HepaRG_FMO3: Life Technologies and Expression Analysis (LTEA) Assay for flavin-containing dimethylaniline monooxygenases 3 (FMO3) using HepaRG (AID 2283453)
Outline: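 Differentiated HepaRG cells in serum-free induction medium, exposed 48 h in duplicate to 8 half-log concentrations up to 100 uM in 0.5% DMSO. FMO3 mRNA by qRT-PCR, normalized to ACTB, GAPDH, POLR2A; bidirectional fit vs DMSO.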

[4] = read-out: Cytochrome P450 (CYP1A1), CYP1A1 (gene 1543); assay: LTEA_HepaRG_CYP1A1: Life Technologies and Expression Analysis (LTEA) Assay for Cytochrome P450 (CYP1A1) using HepaRG (AID 2283454)
Outline: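 Using HepaRG cultures with 0.5% DMSO as vehicle, eight-concentration exposures (max 100 uM) lasted 48 h. Transcript levels were measured by TaqMan qRT-PCR and normalized to ACTB, GAPDH and POLR2A.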

[5] = read-out: CFLAR gene, CFLAR (gene 8837); assay: LTEA_HepaRG_CFLAR: Life Technologies and Expression Analysis (LTEA) Assay for CFLAR gene using HepaRG (AID 2283455)
Outline: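 HepaRG cells were plated for 48 h, switched to serum-free induction medium, then exposed in duplicate for 48 h to 8 concentrations (top 100 uM, half-log steps, 0.5% DMSO). CFLAR mRNA was measured by qRT-PCR, normalized to ACTB, GAPDH and POLR2A.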

[6] = read-out: Forkhead box O1 (FOXO1), FOXO1 (gene 2308); assay: LTEA_HepaRG_FOXO1: Life Technologies and Expression Analysis (LTEA) Assay for Forkhead box O1 (FOXO1) using HepaRG (AID 2283456)
Outline: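 Differentiated human HepaRG cells in serum-free induction medium were exposed in duplicate for 48 h to eight half-log concentrations (top 100 uM, 0.5% DMSO). FOXO1 mRNA was measured by TaqMan qRT-PCR, normalised to ACTB, GAPDH and POLR2A, and fitted bidirectionally against DMSO.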

[7] = read-out: growth arrest and DNA damage 45 (GADD45A), GADD45A (gene 1647); assay: LTEA_HepaRG_GADD45A: Life Technologies and Expression Analysis (LTEA) Assay for growth arrest and DNA damage 45 (GADD45A) using HepaRG (AID 2283458)
Outline: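 Cells plated and cultured 48 h, switched to serum-free induction medium, then dosed for 48 h (100 uM top, half-log dilutions, 0.5% DMSO). RNA was isolated and transcript measured by Fluidigm qRT-PCR.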

[8] = read-out: Forkhead box O3 (FOXO3), FOXO3 (gene 2309); assay: LTEA_HepaRG_FOXO3: Life Technologies and Expression Analysis (LTEA) Assay for Forkhead box O3 (FOXO3) using HepaRG (AID 2283459)
Outline: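 Differentiated human HepaRG cells in serum-free induction medium were exposed in duplicate for 48 h to eight half-log concentrations up to 100 uM in 0.5% DMSO. FOXO3 mRNA was quantified by qRT-PCR, normalized to ACTB, GAPDH and POLR2A, with bidirectional fitting versus DMSO.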

[9] = read-out: ABC Transporter (ABCB1), ABCB1 (gene 5243); assay: LTEA_HepaRG_ABCB1: Life Technologies and Expression Analysis (LTEA) Assay for ABC Transporter (ABCB1) using HepaRG (AID 2283460)
Outline: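 Differentiated human HepaRG cells, plated 48 h then switched to serum-free induction medium, were exposed in duplicate to eight half-log concentrations up to 100 uM in 0.5% DMSO for 48 h. ABCB1 mRNA was measured by TaqMan qRT-PCR, normalized to ACTB/GAPDH/POLR2A.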

[10] = read-out: growth arrest and DNA damage 45 (GADD45B), GADD45B (gene 4616); assay: LTEA_HepaRG_GADD45B: Life Technologies and Expression Analysis (LTEA) Assay for growth arrest and DNA damage 45 (GADD45B) using HepaRG (AID 2283461)
Outline: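 Human HepaRG monolayers receive chemicals for 48 h at eight half-log concentrations, highest 100 uM, in 0.5% DMSO. Expression is measured by TaqMan qRT-PCR and normalized to ACTB, GAPDH and POLR2A.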

[11] = read-out: ABC Transporter (ABCC3), ABCC3 (gene 8714); assay: LTEA_HepaRG_ABCC3: Life Technologies and Expression Analysis (LTEA) Assay for ABC Transporter (ABCC3) using HepaRG (AID 2283462)
Outline: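 Transcriptional change of ABCC3 in HepaRG after 48 h treatment, determined by qRT-PCR normalized to endogenous controls. Concentrations spanned eight half-log steps to 100 uM in 0.5% DMSO.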

[12] = read-out: ABC Transporter (ABCB11), ABCB11 (gene 8647); assay: LTEA_HepaRG_ABCB11: Life Technologies and Expression Analysis (LTEA) Assay for ABC Transporter (ABCB11) using HepaRG (AID 2283463)
Outline: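 Differentiated human HepaRG cells were exposed for 48 h in serum-free induction medium to eight half-log concentrations up to 100 uM in 0.5% DMSO. ABCB11 mRNA was quantified by qRT-PCR, normalized to ACTB, GAPDH and POLR2A, and fitted bidirectionally versus DMSO.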

[13] = read-out: ABC Transporter (ABCC2), ABCC2 (gene 1244); assay: LTEA_HepaRG_ABCC2: Life Technologies and Expression Analysis (LTEA) Assay for ABC Transporter (ABCC2) using HepaRG (AID 2283464)
Outline: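 After plating and 48 h culture, HepaRG medium is replaced with serum-free induction medium and chemicals are added (8 concentrations, max 100 uM, 0.5% DMSO) for 48 h. Total RNA then undergoes qRT-PCR for ABCC2 with housekeeping normalization.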

[14] = read-out: Broad substrate specificity ATP-binding cassette transporter ABCG2 (Homo sapiens) (UniProt Q9UNQ0); assay: LTEA_HepaRG_ABCG2: Life Technologies and Expression Analysis (LTEA) Assay for ABC Transporter (ABCG2) using HepaRG (AID 2283465)
Outline: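 Differentiated HepaRG cells in serum-free induction medium were exposed for 48 h, in duplicate, to eight half-log concentrations up to 100 uM in 0.5% DMSO. ABCG2 mRNA was measured by TaqMan qRT-PCR, normalized to ACTB, GAPDH and POLR2A, and fitted bidirectionally versus DMSO.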

[15] = read-out: ATP-citrate lyase (ACLY), ACLY (gene 47); assay: LTEA_HepaRG_ACLY: Life Technologies and Expression Analysis (LTEA) Assay for ATP-citrate lyase (ACLY) using HepaRG (AID 2283466)
Outline: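 Differentiated human HepaRG cells in serum-free induction medium exposed 48 h, in duplicate, to eight half-log concentrations from 100 uM top in 0.5% DMSO; ACLY mRNA measured by qRT-PCR, normalized to ACTB, GAPDH, POLR2A, fitted bidirectionally versus DMSO.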

[16] = read-out: Peroxisomal acyl-coenzyme A oxidase 1 (ACOX1) gene, ACOX1 (gene 51); assay: LTEA_HepaRG_ACOX1: Life Technologies and Expression Analysis (LTEA) Assay for Peroxisomal acyl-coenzyme A oxidase 1 (ACOX1) gene using HepaRG (AID 2283467)
Outline: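 Differentiated human HepaRG cells were exposed in duplicate for 48 h in serum-free induction medium to eight half-log concentrations up to 100 uM in 0.5% DMSO. ACOX1 mRNA was then quantified by TaqMan qRT-PCR, normalized to ACTB, GAPDH and POLR2A.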

[17] = read-out: Alkaline Phosphatase, Placental (ALPP) gene, ALPP (gene 250); assay: LTEA_HepaRG_ALPP: Life Technologies and Expression Analysis (LTEA) Assay for Alkaline Phosphatase, Placental (ALPP) gene using HepaRG (AID 2283468)
Outline: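 Using human liver HepaRG cells, chemicals are tested in duplicate over 48 h at half-log concentrations topping at 100 uM; phenobarbital 1 mM serves as induction control. ALPP mRNA change by qRT-PCR, bidirectional fit against vehicle.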

[18] = read-out: Bcl-2 (BAD) gene, BAD (gene 572); assay: LTEA_HepaRG_BAD: Life Technologies and Expression Analysis (LTEA) Assay for Bcl-2 (BAD) gene using HepaRG (AID 2283469)
Outline: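 Differentiated human HepaRG cells in serum-free induction medium were exposed in duplicate for 48 h to eight concentrations (top 100 uM, half-log steps, 0.5% DMSO). BAD mRNA was quantified by qRT-PCR normalised to ACTB, GAPDH and POLR2A, with bidirectional fitting versus DMSO.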

[19] = read-out: Bcl-2 (BAX) gene, BAX (gene 581); assay: LTEA_HepaRG_BAX: Life Technologies and Expression Analysis (LTEA) Assay for Bcl-2 (BAX) gene using HepaRG (AID 2283470)
Outline: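 HepaRG (human liver), 48 h exposure, duplicate wells. 8-pt curve, half-log from 100 uM, 0.5% DMSO. BAX transcript by TaqMan qRT-PCR; ACTB/GAPDH/POLR2A normalization; gain or loss vs DMSO baseline.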

Measured: AC50

Chain of Broad substrate specificity ATP-binding cassette transporter ABCG2 (Homo sapiens) (Q9UNQ0 whole entry, looked up): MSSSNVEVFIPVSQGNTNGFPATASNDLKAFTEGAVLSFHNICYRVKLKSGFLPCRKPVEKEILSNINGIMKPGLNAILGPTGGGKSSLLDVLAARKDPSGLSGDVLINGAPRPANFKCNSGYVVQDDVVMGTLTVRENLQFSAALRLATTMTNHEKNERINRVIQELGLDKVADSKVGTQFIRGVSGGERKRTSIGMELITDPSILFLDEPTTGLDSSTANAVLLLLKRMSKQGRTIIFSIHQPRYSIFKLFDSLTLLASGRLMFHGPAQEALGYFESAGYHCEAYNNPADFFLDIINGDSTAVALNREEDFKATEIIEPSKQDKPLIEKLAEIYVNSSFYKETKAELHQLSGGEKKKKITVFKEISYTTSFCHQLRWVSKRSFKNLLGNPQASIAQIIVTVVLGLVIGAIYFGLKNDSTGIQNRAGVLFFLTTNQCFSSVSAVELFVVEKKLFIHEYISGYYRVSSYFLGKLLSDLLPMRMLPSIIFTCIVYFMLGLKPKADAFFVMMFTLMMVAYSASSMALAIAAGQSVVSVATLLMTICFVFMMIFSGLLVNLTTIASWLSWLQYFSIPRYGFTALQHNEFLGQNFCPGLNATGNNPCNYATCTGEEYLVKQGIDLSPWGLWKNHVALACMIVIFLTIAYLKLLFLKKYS

CCCC[C@H]1CN(CC2CCOCC2)C(=O)OC12CCN(C1(C)CCN(C(=O)c3c(C)ncnc3C)CC1)CC2
not listed: [19]
inactive: all other assays above

NCCOCCOCCN
active: [4] 50 µM | [14] 12.1 µM
not listed: [19]
inactive: all other assays above

O=C(N[C@@H](c1ccccc1)[C@@H]1CCCCN1)c1cccc(C(F)(F)F)c1Cl
active: [1] 16.6 µM | [2] 56.7 µM | [3] 53.7 µM | [5] 77.2 µM | [6] 75.9 µM | [8] 73.4 µM | [9] 89.9 µM | [10] 50 µM | [11] 12.9 µM | [12] 24.1 µM | [13] 78.1 µM | [15] 11.4 µM | [16] 74.2 µM | [17] 10.8 µM
inactive: [4] | [7] | [14] | [18]

CCCCC(CC)COC(=O)CCCCCCCC(=O)OCC(CC)CCCC (stereo not drawn)
active: [4] 50 µM
inactive: all other assays above
